The values below come from PubChem BioAssay (EPA / NIEHS).

As a reminder, the AC50 is the concentration giving half of the maximal activity seen.

Test [1] is described as follows: Tanguay_ZF_120hpf_MO24: Oregon State University Tanguay Lab 24 Hour Post-fertilization zebrafish Assay for Mortality (AID 2284389). In outline: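 Dechorionated wild-type zebrafish embryos, 1 per well, statically exposed from 6 hpf at 28C, 0.64% DMSO final. Mortality scored as binary present/absent at 24 hpf by brightfield microscopy, relative to DMSO.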
Test [2] in a line: Tanguay_ZF_120hpf_DP24: Oregon State University Tanguay Lab 24 Hour Post-fertilization zebrafish Assay for Delayed Development (AID 2284390). In outline: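 Dechorionated 5D wild-type zebrafish embryos exposed statically from 6 hpf, one per well, 0.64% DMSO final, 28 C, sealed and dark. Developmental progression scored at 24 hpf by brightfield as binary present/absent; dead embryos excluded.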

Test [3] can be described thus: Tanguay_ZF_120hpf_CRAN: Oregon State University Tanguay Lab 120 Hour Post-fertilization zebrafish Assay for Craniofacial Malformation (AID 2284397). As for the experimental part: Tanguay_ZF_120hpf is a whole embryo, multiplexed endpoint assay using zebrafish larvae exposed for 120 hours post fertilization on a 96-well plate.Tanguay_ZF_120hpf_CRAN is one of one assay component(s) measured or calculated from the Tanguay_ZF_120hpf assay. It is designed to make measurements of zebrafish development as detected with brightfield microscopy of developing zebrafish embryos.Data from the assay component Tanguay_ZF_120hpf_CRAN was analyzed into 1 assay endpoints. This assay endpoint, Tanguay_ZF_120hpf_CRAN, was analyzed in the positive analysis fitting direction relative to DMSO as the negative control and baseline of activity. Using a type of morphology reporter, gain-of-signal activity can be used to understand changes in developmentals as they relate to the whole embryo. To generalize the intended target to other relatable targets, this assay endpoint is annotated to the zebrafish development intended target family, where the subfamily is craniofacial morphogenesis.
Zebrafish husbandry: Tropical 5D wild-type adult zebrafish were housed in at an approximate density of 1000 per 100 gallon tank at the Sinnhuber Aquatic Research Laboratory, Oregon State University, Corvallis, OR. […] At 24 hpf, embryos were assessed for photomotor response using a custom photomotor response analysis tool (PRAT) and for developmental toxicity endpoints (MO24: mortality at 24 hpf, DP: developmental progression, SM: spontaneous movement, and NC: notochord distortion). At 120 hpf, locomotor activity was measured using Viewpoint Zebralab and assessed for 13 endpoints. Zebrafish acquisition and analysis program (ZAAP), a custom program designed to inventory, acquire, and manage zebrafish data, was used to collect developmental endpoints as either present or absent (i.e., binary responses were recorded). If mortality occurred for an embryo (at either 24 or 120 hpf), the non-mortality endpoints were not measured.

Test [4] in a line: Tanguay_ZF_120hpf_AXIS: Oregon State University Tanguay Lab 120 Hour Post-fertilization zebrafish Assay for Axial Malformation (AID 2284398). In short, it runs like this: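 Dechorionated 5D wild-type zebrafish embryos exposed statically, one per well, from 6 to 120 hpf at 28C, 0.64% DMSO. Axial malformation scored as present/absent by brightfield microscopy at 120 hpf; dead embryos not scored.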

Test [5] is described as follows: Tanguay_ZF_120hpf_MORT: Oregon State University Tanguay Lab 120 Hour Post-fertilization zebrafish Assay for Mortality (AID 2284399). In short, it runs like this: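 Dechorionated wild-type Tropical 5D zebrafish embryos, one per well from 6 hpf, static exposure to 120 hpf at 28C in sealed dark plates, 0.64% DMSO final. Mortality scored as binary by brightfield at 24 and 120 hpf.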

Test [6] in a line: Tanguay_ZF_120hpf_EDEM: Oregon State University Tanguay Lab 120 Hour Post-fertilization zebrafish Assay for Edema Malformation (AID 2284400). In short, it runs like this:
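Dechorionated Tropical 5D wild-type embryos, one per well, statically exposed from 6 to 120 hpf at 28C in 0.64% DMSO. Edema scored present/absent by brightfield microscopy at 120 hpf; dead embryos not scored; fit versus DMSO.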

The subject of test [7] is SRY-box transcription factor 2 (SOX2) Protein Expression, Deisenroth Lab, SOX2 (gene 6657). The test is described as follows: CCTE_Deisenroth_DEVTOX-GLR_legacy_Sox2: (Legacy) CCTE's DevTox GLR-Endo Assay Evaluation of SRY-box transcription factor 2 (SOX2) Protein Expression, Deisenroth Lab (AID 2284346). In short, it runs like this: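 RUES2-GLR human pluripotent cells were differentiated for 48 h with two chemical doses 24 h apart, over 1 nM-200 uM. Sox2+ cells were those above 5x BMAD of the endoderm-control median; percent Sox2+ minus the 0.2% DMSO median was used, from n=4 replicates.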

Test [8] is described as follows: CCTE_Deisenroth_H295R-HTRF_384WELL_ESTRADIOL: CCTE's H295R-HTRF Assay Evaluation of Estradiol Concentration, Deisenroth Lab (AID 2284361). As to conditions: actives raise or lower the signal. In short, it runs like this: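 H295R cells exposed 48 h to chemicals at 0.001 - 100 uM final (nine points, triplicate); estradiol in conditioned medium measured by HTRF immunoassay, fitted bidirectionally versus DMSO. Viability by CellTiter-Glo on same plates.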

Test [9] in a line: CCTE_Deisenroth_H295R-HTRF_384WELL_TESTOSTERONE: CCTE's H295R-HTRF Assay Evaluation of Testosterone Concentration, Deisenroth Lab (AID 2284373). As to conditions: actives raise or lower the signal. In outline:
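Testosterone secreted into medium was quantified by direct HTRF immunoassay after a 48 h treatment of H295R adrenocortical cells (nine concentrations, 0.001–100 uM final). Gain or loss fitted relative to DMSO; CellTiter-Glo viability read on same plates.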
(In general: In TR-FRET formats the signal depends on donor and acceptor labels being close together.)

Test [10] is described as follows: CCTE_Deisenroth_H295R-HTRF_384WELL_CTOX: Cytotoxicity Assessment in CCTE's H295R-HTRF Assay, Deisenroth Lab (AID 2284380; active = hit-call score of the fitted dose curve at least 0.9, where 1 is the maximum). On the procedure:
CCTE_Deisenroth_H295R-HTRF_384WELL assay is a cell-based, multiplex-readout assay that uses H295R, a human adrenocortical carcinoma cell line, with measurements taken at 48 hours after chemical dosing in a 384-well microplateCCTE_Deisenroth_H295R-HTRF_384WELL_CTOX is one of 3 assay components measured in the CCTE_Deisenroth_H295R-HTRF_384WELL assay (2 hormones and 1 viability components). It is designed to make measurements of adenosine triphosphate (ATP), a form of viability reporter, as detected with luminescence intensity signals by CellTiter-Glo 2.0 cytotoxicity assay technology.This assay endpoint, CCTE_Deisenroth_H295R-HTRF_384WELL_CTOX, was analyzed in the positive fitting direction relative to DMSO as the negative control and baseline of activity. […]
Standard operating procedures for the cell culture medium, maintenance, expansion, and cryopreservation of the NCI-H295R adrenocortical carcinoma adherent cell line were adopted directly from guideline specifications (EPA 2011, OECD 2011). […] Fluorescent endpoint measurements are conducted with a microplate reader equipped with an HTRF-compatible filter set (ex: 320 (10) […]; em: 620 (10) and 665 (10) nM). […] After collecting conditioned medium samples on Day 3, the viability assay is immediately performed and luminescence readings measured on a microplate reader. […]

Active and inactive are the calls of the source. The calls were made as follows, unless noted: active = hit-call score of the fitted dose curve at least 0.9, where 1 is the maximum; inactive = score below 0.9.

On to `OCCC(F)(F)C(F)(F)C(F)(F)C(F)(F)C(F)(F)C(F)(F)C(F)(F)C(F)(F)F`, for which the outcome in test [1], in test [2], in test [3], in test [4], in [5] and in test [6] was inactive.

As for `CC(O)CO` (centres undefined), the result in [7] was inactive.

Turning to `C[C@@H]1C[C@H]2[C@@H]3CCC4=CC(=O)C=C[C@]4(C)[C@@]3(F)[C@@H](O)C[C@]2(C)[C@@]1(O)C(=O)COP(=O)(O)O`, the result in test [7] was inactive.

As for `CC#C[C@]1(O)CC[C@H]2[C@@H]3CCC4=CC(=O)CCC4=C3[C@@H](c3ccc(N(C)C)cc3)C[C@@]21C`, the molecule was called inactive in test [8], in [9] and in test [10].

As to `CC1=C(/C=C/C(C)=C/C=C/C(C)=C/C(=O)O)C(C)(C)CCC1`, the AC50 in [7] is 82.8 µM (active).

Regarding `OCCC(F)(F)C(F)(F)C(F)(F)C(F)(F)C(F)(F)C(F)(F)F`, the outcome in test [1], in test [2], in test [3], in test [4], in test [5] and in test [6] was inactive.

Consider `C=C(C)C(=O)OCCC(F)(F)C(F)(F)C(F)(F)C(F)(F)C(F)(F)C(F)(F)F`, for which the result in test [1], in test [2], in test [3], in [4], in test [5] and in [6] was inactive.
